Screens (PubChem BioAssay)
Compounds with a hit are over-represented: about 3.5% of the library has one in this group of screens.
Bead autofluor: flagged as autofluorescent in microsphere protease counterscreen; compound autofluorescence counterscreen, microsphere flow cytometry; stronger effect = higher value; fluorescence intensity (concentration not given with the values); 3.1% of 360,000 active; in the data active means fluorescence intensity above about 16000; inconclusive means no clear call, values can overlap the other calls
BoNT A protease: inhibitors of Botulinum neurotoxin A light chain protease. 0.17% of 360,000 active. inhibition, % at 10 µM. multiplex microsphere protease substrate cleavage, flow cytometry. AID 588499
BoNT F protease: blocks Botulinum neurotoxin F light chain protease; 0.22% of 360,000 active; inhibition, % at 10 µM; Multiplex microsphere protease cleavage assay, flow cytometry; AID 588497; in the data active means inhibition above about 35%, passing the limit was not always enough; inconclusive means no clear call, values can overlap the other calls
Vc quorum ag: inducers of Vibrio cholerae quorum light production without autoinducers; V. cholerae BH1578 lux reporter, luminescence, 6 h; activation, % at 18.7 µM; 0.16% of 350,000 active; AID 588436; in the data active means activation mostly above about 9.7%, no sharp cut-off; inconclusive means no clear call, values can overlap the other calls; inactive means mostly below about 3.7%
Anthrax LF prot: inhibitors of Bacillus anthracis lethal factor protease | 0.12% of 360,000 active | inhibition, % at 10 µM | P15917 | multiplex microsphere protease cleavage assay, LF
BoNT-A LC CP1: BoNT/A light chain protease inhibition | shares compounds with BoNT F protease | multiplex microsphere protease assay, flow cytometry | inhibition, % at 10 µM | 3% of 720 active; in the data active means inhibition above about 32%
BoNTF LC inh 1: inhibitors of Botulinum neurotoxin F light chain protease. shares compounds with BoNT F protease. multiplex microsphere protease cleavage assay, flow cytometry. inhibition, % at 10 µM. 720 tested, under 10 active. AID 602140; call rule not given here
Anthrax LF CP1: blocks anthrax lethal factor protease; shares compounds with BoNT F protease; multiplex microsphere protease cleavage assay, LF; 720 tested, under 10 active; inhibition, % at 10 µM; AID 602142; call rule not given here
Each line names hits and unclear results; the compound was inactive in the other large screens (follow-up assays come after a bar, where shown). Unless noted, no stated cut-off is given here; in the data, active means inhibition above about 30%; inconclusive means no clear call, values can overlap the other calls; inactive means below that.

Clc1cccc(Cc2ccc(Cl)nn2)c1	none
COc1ccc(C(=O)c2sc3nc(C)cc(-c4cccs4)c3c2N)cc1	BoNT A protease 56.4 | BoNT-A LC CP1 inactive | BoNTF LC inh 1 inactive | Anthrax LF CP1 inactive
O=C(NCCCn1ccnc1)c1ccc(COc2ccccc2)o1	Bead autofluor inconclusive
CCCCN1C(=O)C(=Nc2cccc3cnccc23)c2ccccc21	none
CCCCn1c(SCC(=O)Nc2cc(C(F)(F)F)cc(C(F)(F)F)c2)nnc1C(CC)N(C)C (stereo not drawn)	none
CCOc1ccc(NC(=O)c2ccc(Cl)c(NC(=O)c3ccco3)c2)cc1	BoNT F protease 37.8 | BoNT-A LC CP1 inactive | BoNTF LC inh 1 inactive | Anthrax LF CP1 inactive
COCC(=O)N/N=C(\C)CC(=O)NCc1ccco1	none
COc1cccc(NC(=O)CN(C)C(=O)CCC(=O)c2cc(C)sc2C)c1	BoNT A protease 67.7, BoNT F protease inconclusive | BoNT-A LC CP1 inactive | BoNTF LC inh 1 inactive | Anthrax LF CP1 inactive
CC(C)COP(=O)(c1ccc(N(C)C)cc1)C(O)c1ccccn1 (stereo not drawn)	none
COc1ccccc1N1C(=O)CC(N2CCN(c3ccc(F)cc3)CC2)C1=O (stereo not drawn)	BoNT F protease 40.5 | BoNT-A LC CP1 inactive | BoNTF LC inh 1 inactive | Anthrax LF CP1 inactive
Brc1cccc(OCCCCN2CCCCC2)c1	BoNT F protease 35.2 | BoNT-A LC CP1 inactive | BoNTF LC inh 1 inactive | Anthrax LF CP1 inactive
CSCCNC(=O)Nc1c(-c2c(Cl)cccc2Cl)noc1C	BoNT F protease inconclusive
COc1ccc(S(=O)(=O)NC(C)C(=O)N2CCCC2)cc1Cl (stereo not drawn)	BoNT F protease inconclusive, Anthrax LF prot 31 | BoNT-A LC CP1 inactive | BoNTF LC inh 1 inactive | Anthrax LF CP1 inactive
Cc1ccc(CNC(=O)C(=O)NCC2OCCCN2S(=O)(=O)c2ccc(F)cc2)cc1 (stereo not drawn)	Bead autofluor inconclusive
Nc1ccc(S(=O)(=O)Nc2nccc(/C=C/c3cccc(Br)c3)n2)cc1	BoNT F protease 36.7 | BoNT-A LC CP1 inactive | BoNTF LC inh 1 inactive | Anthrax LF CP1 inactive
COc1ccc(CCNC(=O)C2CCCN(S(=O)(=O)N3CCCCCC3)C2)cc1OC (stereo not drawn)	none
C=CCNC(=O)c1ccc(N(CC=C)S(C)(=O)=O)cc1	none
CC(C)CCNC(=O)c1onc(CSc2ccccn2)c1C(=O)NCCC(C)C	none
O=C(CCSc1ccccn1)Nc1ccc(Br)cc1	BoNT F protease 47.2 | BoNT-A LC CP1 inactive | BoNTF LC inh 1 inactive | Anthrax LF CP1 inactive
COc1ccc(/C(N)=N/OC(=O)CN(C)S(=O)(=O)c2ccccc2)cc1	none
COc1ccccc1-c1nnc(SCC(=O)Nc2ccc(Cl)cc2Cl)o1	none
Nc1nc(SCC(=O)Nc2cc(Cl)c(Cl)cc2Cl)n[nH]1	none
COc1ccc(Nc2nc(C(C)(C)C)nc3c2nnn3Cc2ccccc2Cl)cc1OC	none
Cc1nc2c(C)cccc2c2c1CCN2c1ccccc1F	BoNT A protease inconclusive, BoNT F protease inconclusive, Anthrax LF prot 34.9 | BoNT-A LC CP1 inactive | BoNTF LC inh 1 inactive | Anthrax LF CP1 inactive
Cc1nnsc1-c1nnc(SCC(=O)c2ccccc2)n1C1CC1	none
O=C(c1cn(-c2ccccc2)nc1-c1cccc(Br)c1)N1CCOCC1	none
COC(=O)c1ccc(NC(=O)Cn2c(-c3nonc3N)nc3ccccc32)cc1	none
COc1cc(CCC(=O)O)on1	BoNT F protease 61.6 | BoNT-A LC CP1 inactive | BoNTF LC inh 1 inactive | Anthrax LF CP1 inactive
CCOC(=O)c1c(C)[nH]c(C(=O)OCc2ccccc2)c1C	none
CCOC(=O)C1=C(C)N=c2s/c(=C/c3ccc(OCC(=O)O)c(OC)c3)c(=O)n2C1c1ccc(Cl)cc1 (stereo not drawn)	BoNT F protease inconclusive
CN1CCN(c2nc(C(N)=O)cc(-c3ccccc3)n2)CC1	BoNT F protease 36.0 | BoNT-A LC CP1 inactive | BoNTF LC inh 1 inactive | Anthrax LF CP1 inactive
O=C(COc1ccc(Cl)cc1Cl)N/N=C1\CCCc2ccccc21	none
NC(=O)c1ccc(Br)c(S(=O)(=O)N2CCCCC2)c1	BoNT A protease 35.3, BoNT F protease 42.1 | BoNT-A LC CP1 inactive | BoNTF LC inh 1 inactive | Anthrax LF CP1 inactive
O=C(NC1CC1)c1cccc2c1C(=O)c1ccc(N3CCC(Cc4ccccc4)CC3)cc1S2(=O)=O	none
COc1ccc(C2=NOC(C(=O)NCc3ccccn3)C2)cc1 (stereo not drawn)	BoNT F protease 72.2 | BoNT-A LC CP1 inactive | BoNTF LC inh 1 inactive | Anthrax LF CP1 inactive
CC(C)(C)OC(=O)NCCCCCO	none
CCOc1cc(N2CCOCC2)c(OCC)cc1NC(=O)COC(=O)c1ccc([N+](=O)[O-])o1	none
CC(=O)N1CCN(C(=O)c2cc(S(=O)(=O)N3CCN(c4ccccc4)CC3)ccc2Cl)CC1	none
CCn1ccnc1CN1CCN(CC=C(C)C)C(CCO)C1 (stereo not drawn)	BoNT F protease 47.9 | BoNT-A LC CP1 inactive | BoNTF LC inh 1 inactive | Anthrax LF CP1 inactive
Cc1n[nH]c(C)c1CCNC(=O)C1CCC(=O)N(CCc2cccc(F)c2)C1 (stereo not drawn)	Bead autofluor inconclusive, BoNT F protease 34.8 | BoNT-A LC CP1 inactive | BoNTF LC inh 1 inactive | Anthrax LF CP1 inactive
CCOc1ccc(CC2c3cc(OCC)c(OCC)cc3CCN2C(=O)CN2CCN(C)CC2)cc1OCC (stereo not drawn)	BoNT F protease 34.7 | BoNT-A LC CP1 inactive | BoNTF LC inh 1 inactive | Anthrax LF CP1 inactive
CC(C)c1ccc(OCC(=O)Nc2ccncc2)cc1	BoNT F protease 42.8 | BoNT-A LC CP1 inactive | BoNTF LC inh 1 inactive | Anthrax LF CP1 inactive
CCCCNc1nnc(SCC(=O)c2c[nH]c3ccccc23)s1	BoNT A protease 54.2 | BoNT-A LC CP1 inactive | BoNTF LC inh 1 inactive | Anthrax LF CP1 inactive
COc1cc(C(=O)OCC(=O)c2cc(C)n(CC3CCCO3)c2C)ccc1OCC(=O)N1CCOCC1 (stereo not drawn)	none
O=C(CSc1nncn1-c1ccccc1)c1c[nH]c2ccccc12	BoNT A protease 52.9 | BoNT-A LC CP1 inactive | BoNTF LC inh 1 inactive | Anthrax LF CP1 inactive
CCCS(=O)(=O)NC(=O)C1(C)CCCN(C(=O)COCc2ccccc2)C1 (stereo not drawn)	none
Cc1cc(-c2cccs2)c2c(N)c(C(=O)c3ccc4c(c3)OCO4)sc2n1	BoNT A protease 55.5 | BoNT-A LC CP1 inactive | BoNTF LC inh 1 inactive | Anthrax LF CP1 inactive
CCn1c(=S)[nH]c2cc(C(=O)OC)ccc2c1=O	none
O=C(CCC(=O)N1CCN(c2ccc(F)cc2)CC1)N1CCN(c2ccc(F)cc2)CC1	BoNT F protease 41.0 | BoNT-A LC CP1 inactive | BoNTF LC inh 1 inactive | Anthrax LF CP1 inactive
O=C(NCc1ccccc1)c1noc2c1CCCC2	BoNT F protease 35.2 | BoNT-A LC CP1 inactive | BoNTF LC inh 1 inactive | Anthrax LF CP1 inactive
COc1ccc(-c2cc(-c3cccs3)nc3sc(C#N)c(N)c23)cc1	BoNT A protease 40.2 | BoNT-A LC CP1 inactive | BoNTF LC inh 1 inactive | Anthrax LF CP1 inactive
